Experiment [1] in a line: Nuclear factor erythroid 2-related factor 2/antioxidant responsive element (Nrf2/ARE) small molecule agonists: qHTS cell viability counter screen in human keratinocytes (AID 1919968; active = well fitted curve in the direction sought with a large enough effect in the repeat runs; an effect the other way counts as inactive or inconclusive; note: nearly all actives have a fitted effect of over 55% in size). Summed up: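 Viability counter-screen: KeratinoSens reporter cells, DMSO-delivered compounds, 23 h at 37 C, CellTiter-Fluor fluorescence.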
Experiment [2] can be described thus: Nuclear factor erythroid 2-related factor 2/antioxidant responsive element (Nrf2/ARE) small molecule agonists: luciferase reporter gene qHTS assay in human keratinocytes (AID 1919969). Note: nearly all actives have a fitted effect of over 35% in size. Note: potency is the fitted concentration of half-maximal effect.
Experiment [3] has as its target Gonadotropin-releasing hormone receptor (Homo sapiens) (UniProt P30968). Briefly: Human gonadotropin-releasing hormone receptor (GnRHR) small molecule agonists, calcium flux assay in GnRHR-HEK293 cells (AID 1920063). Note: nearly all actives have a fitted effect of over 35% in size. Summed up: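 Tox21-format agonist screen using human GnRHR-expressing HEK293 cells and a fluorescent calcium dye; kinetic 3-min fluorescence reading after compound addition, 15-point concentration series run in triplicate.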

For experiment [4], the target named is KiSS-1 receptor (Homo sapiens) (UniProt Q969F8). Kind of experiment: Human kisspeptin (KISS1R) small molecule agonists, calcium flux assay in KISS1R-HEK293 cells (AID 1920064; active = well fitted curve in the direction sought with a large enough effect in the repeat runs; an effect the other way counts as inactive or inconclusive). Summed up: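 Intracellular calcium mobilization in KISS1R-HEK293 cells was recorded by fluorescence (Ex/Em 480/540) for 3 min following compound addition to cells pre-loaded 1 h with calcium dye.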
Chain of KiSS-1 receptor (Homo sapiens) (Q969F8 whole entry, looked up): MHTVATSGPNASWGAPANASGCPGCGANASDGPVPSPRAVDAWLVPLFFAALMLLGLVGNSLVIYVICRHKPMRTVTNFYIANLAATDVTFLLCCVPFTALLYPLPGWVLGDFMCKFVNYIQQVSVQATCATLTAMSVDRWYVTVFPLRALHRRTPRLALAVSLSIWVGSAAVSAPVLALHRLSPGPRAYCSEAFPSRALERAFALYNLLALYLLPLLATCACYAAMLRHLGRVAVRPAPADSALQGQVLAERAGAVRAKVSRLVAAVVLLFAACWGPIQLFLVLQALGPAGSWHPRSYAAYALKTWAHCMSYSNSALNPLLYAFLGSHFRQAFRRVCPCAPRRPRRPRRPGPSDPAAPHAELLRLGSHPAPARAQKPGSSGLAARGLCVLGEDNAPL

The nature of experiment [5]: p53 small molecule agonists, cell-based qHTS assay with human liver microsomes (AID 1963577). In outline: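 Compounds act here after metabolic activation: human liver microsomes and NADPH, both at 0.5 mg/mL final, were co-added to p53RE-bla cells. Incubation ran 16 h at 37 C, followed by LiveBLAzer detection.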
Experiment [6] in a line: p53 small molecule agonists, cell-based qHTS assay with human liver microsomes: qHTS cell viability counter screen (AID 1963579). Note: nearly all actives have a fitted effect of over 45% in size. In outline:
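Cells carrying the p53 response-element beta-lactamase reporter are treated for 16 h at 37 C with test compounds in the presence of human liver microsomes and NADPH (both 0.5 mg/mL final); ATP-based CellTiter-Glo luminescence then reports viability.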

Experiment [7] in a line: p53 small molecule agonists, cell-based qHTS assay: qHTS cell viability counter screen (AID 1963581). Note: nearly all actives have a fitted effect of over 45% in size. In outline:
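Compounds are pinned onto HCT-116 p53RE-bla cells and left 16 h at 37 C. Following the reporter FRET read, ATP is quantified by CellTiter-Glo luminescence after 30 min at room temperature.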

For experiment [8], the target named is 5-hydroxytryptamine receptor 2A (Homo sapiens) (UniProt P28223). Kind of experiment: 5-hydroxytryptamine receptor 2A (HTR2A) small molecule antagonists, cell-based qHTS assay (AID 1963586). Note: nearly all actives have a fitted effect of over 45% in size. Note: potency is the fitted concentration of half-maximal effect. Summed up:
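Antagonist-mode intracellular calcium assay: DOI (4 nM) added after 5 min compound pre-incubation at room temperature to dye-loaded HTR2A-CHO cells. Fluorescence followed for 3 min, sampled every second.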

Experiment [9] shares this target. Briefly: 5-hydroxytryptamine receptor 2A (HTR2A) small molecule agonists, cell-based qHTS assay (AID 1963587). Note: nearly all actives have a fitted effect of over 30% in size. Summed up: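 HTR2A-CHO cells, plated 18 h at 37 C/5% CO2, dye-loaded 1 h at 37 C; compounds in DMSO added by pin tool (agonist mode). Intracellular calcium flux read as kinetic fluorescence on FDSS over 2 min at 1 s intervals.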
The target of experiment [10] is Muscarinic acetylcholine receptor M1 (Homo sapiens) (UniProt P11229). Kind of experiment: Cholinergic receptor muscarinic 1 (CHRM1) small molecule antagonists, cell-based qHTS assay (AID 1963588). Note: nearly all actives have a fitted effect of over 40% in size. In outline: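 CHRM1-CHO calcium-flux assay, antagonist mode. Cells were seeded 18 h, dye-loaded 1 h at 37 C and given compound for 5 min at RT, then acetylcholine was added at 50nM. FDSS fluorescence was read 3 min; 15 concentrations, three runs.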
Chain of Muscarinic acetylcholine receptor M1 (Homo sapiens) (P11229 whole entry, looked up): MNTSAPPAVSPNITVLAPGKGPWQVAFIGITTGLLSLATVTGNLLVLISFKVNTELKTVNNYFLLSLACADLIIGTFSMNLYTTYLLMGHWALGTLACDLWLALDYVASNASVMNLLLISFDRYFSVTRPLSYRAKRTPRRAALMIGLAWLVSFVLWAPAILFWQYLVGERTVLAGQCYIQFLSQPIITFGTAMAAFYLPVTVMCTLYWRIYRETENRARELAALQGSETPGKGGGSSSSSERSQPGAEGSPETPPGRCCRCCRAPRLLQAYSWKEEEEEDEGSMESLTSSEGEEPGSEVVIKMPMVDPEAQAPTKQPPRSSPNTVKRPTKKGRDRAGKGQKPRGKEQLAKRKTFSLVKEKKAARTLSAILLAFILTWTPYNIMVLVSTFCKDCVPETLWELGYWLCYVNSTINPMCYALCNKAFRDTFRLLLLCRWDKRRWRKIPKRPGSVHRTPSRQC

Experiment [11] has the same target. Briefly: Cholinergic receptor muscarinic 1 (CHRM1) small molecule agonists, cell-based qHTS assay (AID 1963589). Note: nearly all actives have a fitted effect of over 35% in size. Summed up: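 Stable CHRM1-CHO cells (human receptor) were incubated 18 h, dye-loaded for 1 h at 37 C and exposed to test compounds for agonist activity, with calcium-dependent fluorescence followed kinetically.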
Experiment [12] addresses Beta-2 adrenergic receptor (Homo sapiens) (UniProt P07550). Briefly: Adrenergic beta2 receptor (ADRB2) small molecule antagonists, cell-based qHTS assay (AID 1963592). Note: series mostly up to about 92 µM; nearly all actives have a fitted effect of over 50% in size. In outline: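 Cells (CHO, stable ADRB2 overexpression) incubated 18-20hr at 37C; compounds added from DMSO; agonist mix (1nM isoproterenol, 100uM IBMX, 25uM Ro-20-1724) added; 0.5hr RT; d2-cAMP and anti-cAMP-cryptate added; 1hr RT; 665/615 nm read.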

Experiment [13] deals with D(2) dopamine receptor (Homo sapiens) (UniProt P14416). Briefly: Dopamine D2 receptor (DRD2) small molecule agonists, cell-based qHTS assay (AID 1963594). Note: nearly all actives have a fitted effect of over 35% in size. In outline: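 HEK293 cells stably expressing DRD2 were cultured 24 h at 37 C, then given Ro20-1724 (0.1 mM final) and compounds for 10 min at room temperature. NKH477 (200nM) was then added for 30 min. cAMP was read by HTRF.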
Chain of D(2) dopamine receptor (Homo sapiens) (P14416 whole entry, looked up): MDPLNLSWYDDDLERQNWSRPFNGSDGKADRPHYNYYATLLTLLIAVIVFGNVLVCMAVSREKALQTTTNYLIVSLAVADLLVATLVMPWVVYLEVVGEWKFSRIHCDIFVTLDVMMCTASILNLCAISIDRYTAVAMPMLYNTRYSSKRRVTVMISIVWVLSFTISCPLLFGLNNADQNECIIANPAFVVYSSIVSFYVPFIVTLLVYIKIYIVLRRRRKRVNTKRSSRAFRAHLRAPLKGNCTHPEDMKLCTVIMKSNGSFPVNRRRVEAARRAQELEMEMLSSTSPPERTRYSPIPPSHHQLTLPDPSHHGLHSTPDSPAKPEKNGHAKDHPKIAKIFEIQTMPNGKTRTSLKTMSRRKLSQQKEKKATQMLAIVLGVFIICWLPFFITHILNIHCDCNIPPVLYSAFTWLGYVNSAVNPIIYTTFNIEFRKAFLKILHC

The target is the same in experiment [14]. Briefly: Dopamine D2 receptor (DRD2) small molecule antagonists, cell-based qHTS assay (AID 1963595; active = well fitted inhibition curve with a large enough effect in the signal ratio in the repeat runs, with a control signal flat; the % refers to the signal ratio; note: potency is the fitted concentration of half-maximal effect). In outline: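 Stable D2 receptor HEK293 line, 24 h after seeding. Compound preincubated 10 min, then quinpirole (12 nM) with forskolin analogue NKH477 (200 nM), 30 min, room temperature. Detection by time-resolved FRET of cAMP.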
A short description of experiment [15]: p53 small molecule agonists, cell-based qHTS assay with rat liver microsomes (AID 1963578). Summed up:
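Read-out is beta-lactamase reporter fluorescence (LiveBLAzer, 2 h, room temperature, dark) in p53RE-bla cells treated 16 h at 37 C with compound, rat liver microsomes and NADPH, both 0.5 mg/mL final.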

The nature of experiment [16]: p53 small molecule agonists, cell-based qHTS assay with rat liver microsomes: qHTS cell viability counter screen (AID 1963580). Note: nearly all actives have a fitted effect of over 45% in size. Summed up:
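In HCT-116 cells carrying a p53 response element-bla reporter, compounds were metabolically activated in situ by rat liver microsomes with NADPH over 16 h. Cell ATP content then served as the cytotoxicity measure.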

Experiment [17] in a line: p53 small molecule agonists, cell-based qHTS assay (AID 1963582; active = well fitted activation curve with a large enough effect in the signal ratio in the repeat runs, not every such curve was filed as active; the % refers to the signal ratio). Summed up:
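Agonist activity was scored from beta-lactamase FRET fluorescence in p53RE-bla cells treated 16 h at 37 C with compounds in DMSO, substrate incubation being 2 h at room temperature.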

Experiment [18] in a line: cAMP Responsive Elements (CRE) small molecule agonists, cell-based qHTS assay (AID 1963590). Summed up: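 FRET-based beta-lactamase readout (LiveBLAzer B/G, 2 h RT) quantified CRE activation in HEK 293T CRE-bla cells after 3 h treatment with DMSO-dissolved compounds.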
Experiment [19] can be described thus: cAMP Responsive Elements (CRE) small molecule antagonists, cell-based qHTS assay (AID 1963591; active = well fitted inhibition curve with a large enough effect in the signal ratio in the repeat runs, not every such curve was filed as active; the % refers to the signal ratio). In outline: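 qHTS in CRE-bla HEK 293T cells: compound in DMSO, then 0.25 uM NKH477 (final), 3 h at 37 °C/5% CO2; beta-lactamase FRET read-out after 2 h substrate incubation.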
In experiment [20] the target is Beta-2 adrenergic receptor (Homo sapiens) (UniProt P07550). Briefly: Adrenergic beta2 receptor (ADRB2) small molecule agonists, cell-based qHTS assay (AID 1963593).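 Note: CHO cells stably overexpressing human ADRB2.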 In outline:
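CHO cells stably over-expressing ADRB2 were plated overnight at 37C, then dosed with compounds plus a stimulation mix containing 100uM IBMX and 25uM Ro-20-1724 for 0.5hr at room temperature. cAMP was measured by HTRF competition, 1hr.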

Values without a mark were called inactive. Inconclusive results are not listed. Calls of active or inactive are those of the source. Unless noted, calls come from the whole dose curve.

Chain of Beta-2 adrenergic receptor (Homo sapiens) (P07550 whole entry, looked up): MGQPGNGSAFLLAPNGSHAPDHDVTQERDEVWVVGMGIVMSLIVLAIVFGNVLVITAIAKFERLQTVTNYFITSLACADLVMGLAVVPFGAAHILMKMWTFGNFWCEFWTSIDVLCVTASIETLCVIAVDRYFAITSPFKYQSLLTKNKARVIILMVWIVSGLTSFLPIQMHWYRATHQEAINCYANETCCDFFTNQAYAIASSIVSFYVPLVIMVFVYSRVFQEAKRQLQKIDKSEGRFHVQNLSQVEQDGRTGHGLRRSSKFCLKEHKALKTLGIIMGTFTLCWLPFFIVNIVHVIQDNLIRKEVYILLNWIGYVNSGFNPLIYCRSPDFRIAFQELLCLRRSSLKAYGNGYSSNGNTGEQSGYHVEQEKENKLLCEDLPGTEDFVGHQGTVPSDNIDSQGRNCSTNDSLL
Chain of 5-hydroxytryptamine receptor 2A (Homo sapiens) (P28223 whole entry, looked up): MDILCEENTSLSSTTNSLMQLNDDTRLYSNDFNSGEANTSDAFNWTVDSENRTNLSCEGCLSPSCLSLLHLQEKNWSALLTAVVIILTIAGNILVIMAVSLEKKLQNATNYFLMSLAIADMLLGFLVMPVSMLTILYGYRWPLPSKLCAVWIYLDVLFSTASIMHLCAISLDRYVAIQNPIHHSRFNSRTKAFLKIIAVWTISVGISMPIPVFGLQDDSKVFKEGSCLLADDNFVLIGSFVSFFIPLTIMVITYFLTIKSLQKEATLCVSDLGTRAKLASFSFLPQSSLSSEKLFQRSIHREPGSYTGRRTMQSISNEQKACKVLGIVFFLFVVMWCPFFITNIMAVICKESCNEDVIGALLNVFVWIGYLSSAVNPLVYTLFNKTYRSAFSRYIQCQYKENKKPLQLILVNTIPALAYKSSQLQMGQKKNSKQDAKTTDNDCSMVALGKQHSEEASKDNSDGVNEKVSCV
Chain of Gonadotropin-releasing hormone receptor (Homo sapiens) (P30968 whole entry, looked up): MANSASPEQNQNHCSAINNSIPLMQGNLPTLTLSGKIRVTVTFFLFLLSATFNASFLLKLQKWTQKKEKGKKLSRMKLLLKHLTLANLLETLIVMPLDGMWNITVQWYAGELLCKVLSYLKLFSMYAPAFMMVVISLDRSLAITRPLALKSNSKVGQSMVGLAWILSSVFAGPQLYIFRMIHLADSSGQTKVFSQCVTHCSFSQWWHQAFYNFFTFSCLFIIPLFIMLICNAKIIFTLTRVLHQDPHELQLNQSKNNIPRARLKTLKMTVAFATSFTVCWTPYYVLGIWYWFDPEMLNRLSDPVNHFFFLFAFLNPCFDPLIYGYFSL

Consider `C1CC(COCC2CO2)CCC1COCC1CO1` (centres undefined), for which the Potency entry in experiment [1], in experiment [3], in experiment [5], in experiment [6], in [7] and in [8] was “inactive” in each case. The Potency entry in experiment [9], in experiment [10], in [11], in experiment [12], in experiment [13] and in experiment [14] was “inactive” each time. For the same compound, in [2], the Potency was 61.1 µM (active). In addition, the outcome in [4] was inactive.
Regarding `CCc1nnc(NS(=O)(=O)c2ccc(N)cc2)s1`, the Potency entry in experiment [1], in [2], in [3], in experiment [5], in experiment [15] and in experiment [16] was “inactive” each time. Besides, the Potency result in experiment [7], in [17], in experiment [8], in experiment [9], in experiment [10] and in [11] was “inactive” each time. Also, the Potency entry in [18], in experiment [19], in [12], in experiment [20], in experiment [13] and in experiment [14] was “inactive” in each case. In experiment [4], the result was inactive.
As for `O=C(O)c1cn(C2CC2)c2cc(Cl)c(F)cc2c1=O`, the Potency entry in experiment [1], in experiment [3], in experiment [15], in [6], in experiment [16] and in [7] was “inactive” throughout. Also, the Potency result in experiment [17], in experiment [8], in experiment [9], in [10], in experiment [11] and in [12] was “inactive” each time. The Potency result in [13] and in [14] was “inactive” each time. In addition, the Potency in experiment [2] is 13.3 µM (active). The result in experiment [4] was inactive.
As for `c1ccc(C(O[C@H]2CCCN(CCc3ccc4c(c3)OCO4)C2)c2ccccc2)cc1`, the Potency result in [1], in experiment [2], in experiment [3], in experiment [5], in experiment [15] and in [6] was “inactive” in each case. Also, the Potency result in [16], in experiment [9], in experiment [11], in experiment [18], in experiment [19] and in experiment [13] was “inactive” throughout. Besides, the Potency result in experiment [14] is “inactive”. Also, the outcome in [4] was inactive. Further, the Potency in experiment [8] is 9.18 µM (active).
As for `C[C@@H]1C[C@H]2[C@@H]3CCC4=CC(=O)C=C[C@]4(C)[C@@]3(F)[C@@H](O)C[C@]2(C)[C@@]1(O)C(=O)CO`, the Potency result in experiment [1], in [2], in [3], in experiment [5], in experiment [6] and in [16] was “inactive” throughout. Further, the Potency result in experiment [17], in experiment [12], in [13] and in experiment [14] was “inactive” each time. For the same compound, the outcome in experiment [4] was inactive.
For the compound `CN(C)CCCN1c2ccccc2Sc2ccccc21`, the Potency entry in experiment [1], in [2], in experiment [3], in experiment [5], in experiment [15] and in experiment [6] was “inactive” throughout. Besides, the Potency result in experiment [16], in experiment [18], in experiment [19] and in [13] was “inactive” throughout. The outcome in experiment [4] was inactive. Besides, in experiment [14], the Potency is 29.8 µM (active).
As for `CC/C(=C\C(=N/O)C(N)=O)C(C)[N+](=O)[O-]` (centres undefined), the Potency entry in [1], in experiment [2], in experiment [3], in experiment [5], in [17] and in [8] was “inactive” throughout. The Potency result in experiment [9], in [10], in experiment [18], in experiment [19], in experiment [12] and in [13] was “inactive” throughout. Also, the Potency entry in experiment [14] was “inactive”. For the same compound, the outcome in [4] was inactive.
For `COc1cnc(NS(=O)(=O)c2ccc(N)cc2)nc1`, the Potency entry in [1], in experiment [2], in experiment [3], in [5], in [15] and in [16] was “inactive” each time. Further, the Potency result in experiment [17], in experiment [8], in experiment [9], in experiment [10], in [11] and in [18] was “inactive” each time. Further, the Potency result in experiment [19], in [12], in experiment [20], in experiment [13] and in experiment [14] was “inactive” in each case. Moreover, in experiment [4], the outcome was inactive.

Source of the values: PubChem BioAssay (Tox21).
